From PubChem BioAssay (EPA / NIEHS)
Records with an inconclusive call do not appear. Activity calls are given as the source filed them. How the source made its calls, unless noted: active means hit-call score of the fitted dose curve at least 0.9, where 1 is the maximum; inconclusive means response in the unintended direction; inactive means score below 0.9.

Experiments:
[1] = CEETOX_H295R_OHPROG_noMTC: CeeTox H295R High-throughput Steroidogenesis Assay for OH-Progesterone (OHPROG), maximum tolerated concentration (MTC) filtered results only (AID 2283914; active means hit-call score of the fitted dose curve at least 0.9, where 1 is the maximum; inactive means score below 0.9); conditions: actives raise or lower the signal
Outline: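 Forskolin 10 uM, 48 h prestim → test cmpd in DMSO (0.1% final), 48 h → medium MTBE extraction → LC-MS/MS quant of 17alpha-OH-progesterone. Bidirectional fit vs DMSO; no MTT-based MTC filtering.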

[2] = CEETOX_H295R_ANDR_noMTC: CeeTox H295R High-throughput Steroidogenesis Assay for Androstenedione (ANDR), maximum tolerated concentration (MTC) filtered results only (AID 2283915; active means hit-call score of the fitted dose curve at least 0.9, where 1 is the maximum; inactive means score below 0.9); conditions: actives raise or lower the signal
Outline: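 H295R cells, passage 10 or below, prestimulated 48 h with 10 uM forskolin, then exposed 48 h to chemical in 0.1% DMSO. Medium androstenedione extracted with MTBE, quantified by HPLC-MS/MS; concentrations not MTC-filtered; bidirectional fit versus DMSO.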

[3] = CEETOX_H295R_CORTISOL_noMTC: CeeTox H295R High-throughput Steroidogenesis Assay for Cortisol, maximum tolerated concentration (MTC) filtered results only (AID 2283916; active means hit-call score of the fitted dose curve at least 0.9, where 1 is the maximum; inactive means score below 0.9); conditions: actives raise or lower the signal
Outline: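 Cortisol secretion measured by LC-MS/MS after 48 h chemical treatment (final 0.1% DMSO) of forskolin-primed (10 uM, 48 h) H295R cells; gain or loss fitted relative to DMSO, without maximum-tolerated-concentration filtering.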

[4] = CEETOX_H295R_CORTIC_noMTC: CeeTox H295R High-throughput Steroidogenesis Assay for Corticosterone (CORTIC), maximum tolerated concentration (MTC) filtered results only (AID 2283917; active means hit-call score of the fitted dose curve at least 0.9, where 1 is the maximum; inactive means score below 0.9); conditions: actives raise or lower the signal
Outline: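 Following OECD 456 with minor changes, H295R cultures received 10 uM forskolin for 48 h, then test chemical at 0.1% DMSO for 48 h. Media steroids were extracted and measured by LC-MS/MS.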

[5] = CEETOX_H295R_DOC_noMTC: CeeTox H295R High-throughput Steroidogenesis Assay for DOC, maximum tolerated concentration (MTC) filtered results only (AID 2283918; active means hit-call score of the fitted dose curve at least 0.9, where 1 is the maximum; inactive means score below 0.9); conditions: actives raise or lower the signal
Outline: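 11-Deoxycorticosterone secreted by human adrenal H295R cells quantified by HPLC-MS/MS after 48 h chemical exposure (0.1% DMSO), following 48 h 10 uM forskolin prestimulation. Concentrations not filtered by MTT-derived MTC; bidirectional fitting.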

[6] = CEETOX_H295R_ESTRADIOL_noMTC: CeeTox H295R High-throughput Steroidogenesis Assay for Estradiol, maximum tolerated concentration (MTC) filtered results only (AID 2283919; active means hit-call score of the fitted dose curve at least 0.9, where 1 is the maximum; inactive means score below 0.9); conditions: actives raise or lower the signal
Outline: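 H295R human adrenal cells pre-stimulated 48 h with 10 uM forskolin, then exposed 48 h to chemical (0.1% DMSO final). Estradiol in medium measured by HPLC-MS/MS after MTBE extraction and dansyl derivatization; bidirectional fit versus DMSO, concentrations not MTT-filtered.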

[7] = CEETOX_H295R_PROG_noMTC: CeeTox H295R High-throughput Steroidogenesis Assay for Progesterone (PROG), maximum tolerated concentration (MTC) filtered results only (AID 2283920; active means hit-call score of the fitted dose curve at least 0.9, where 1 is the maximum; inactive means score below 0.9); conditions: actives raise or lower the signal
Outline: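 H295R cells; forskolin 10 uM x 48 h prestim; test cpd 48 h, 0.1% DMSO final; media progesterone via LC-MS/MS; bidirectional fit vs DMSO; no MTT-based MTC filter applied.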

[8] = CEETOX_H295R_ESTRONE_noMTC: CeeTox H295R High-throughput Steroidogenesis Assay for Estrone, maximum tolerated concentration (MTC) filtered results only (AID 2283921; active means hit-call score of the fitted dose curve at least 0.9, where 1 is the maximum; inactive means score below 0.9); conditions: actives raise or lower the signal
Outline: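 H295R cells prestimulated 48 h with 10 uM forskolin, then exposed 48 h to chemical in 0.1% DMSO; medium estrone measured by HPLC-MS/MS after MTBE extraction and dansyl derivatization, fitted bidirectionally versus DMSO without MTT-based MTC filtering.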

[9] = CEETOX_H295R_TESTO_noMTC: CeeTox H295R High-throughput Steroidogenesis Assay for Testosterone (TESTO), maximum tolerated concentration (MTC) filtered results only (AID 2283924; active means hit-call score of the fitted dose curve at least 0.9, where 1 is the maximum; inactive means score below 0.9); conditions: actives raise or lower the signal
Outline: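 H295R cells prestimulated 48 h with 10 uM forskolin, then exposed 48 h to chemicals in 0.1% DMSO final. Testosterone in medium quantified by MTBE extraction and HPLC-MS/MS; bidirectional fit versus DMSO, concentrations […] filtered by MTT-based maximum tolerated concentration.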

PGR (gene 5241) [10] = target: PGR (gene 5241) (UniProt P06401); assay: TOX21_PR_BLA_Followup_Antagonist_ratio: Tox21 HEK293 Progesterone Receptor (PR) Antagonism Beta-lactamase Follow-Up Assay, Ratio (AID 2283934)
Chain of PGR (gene 5241) (P06401 whole entry, looked up): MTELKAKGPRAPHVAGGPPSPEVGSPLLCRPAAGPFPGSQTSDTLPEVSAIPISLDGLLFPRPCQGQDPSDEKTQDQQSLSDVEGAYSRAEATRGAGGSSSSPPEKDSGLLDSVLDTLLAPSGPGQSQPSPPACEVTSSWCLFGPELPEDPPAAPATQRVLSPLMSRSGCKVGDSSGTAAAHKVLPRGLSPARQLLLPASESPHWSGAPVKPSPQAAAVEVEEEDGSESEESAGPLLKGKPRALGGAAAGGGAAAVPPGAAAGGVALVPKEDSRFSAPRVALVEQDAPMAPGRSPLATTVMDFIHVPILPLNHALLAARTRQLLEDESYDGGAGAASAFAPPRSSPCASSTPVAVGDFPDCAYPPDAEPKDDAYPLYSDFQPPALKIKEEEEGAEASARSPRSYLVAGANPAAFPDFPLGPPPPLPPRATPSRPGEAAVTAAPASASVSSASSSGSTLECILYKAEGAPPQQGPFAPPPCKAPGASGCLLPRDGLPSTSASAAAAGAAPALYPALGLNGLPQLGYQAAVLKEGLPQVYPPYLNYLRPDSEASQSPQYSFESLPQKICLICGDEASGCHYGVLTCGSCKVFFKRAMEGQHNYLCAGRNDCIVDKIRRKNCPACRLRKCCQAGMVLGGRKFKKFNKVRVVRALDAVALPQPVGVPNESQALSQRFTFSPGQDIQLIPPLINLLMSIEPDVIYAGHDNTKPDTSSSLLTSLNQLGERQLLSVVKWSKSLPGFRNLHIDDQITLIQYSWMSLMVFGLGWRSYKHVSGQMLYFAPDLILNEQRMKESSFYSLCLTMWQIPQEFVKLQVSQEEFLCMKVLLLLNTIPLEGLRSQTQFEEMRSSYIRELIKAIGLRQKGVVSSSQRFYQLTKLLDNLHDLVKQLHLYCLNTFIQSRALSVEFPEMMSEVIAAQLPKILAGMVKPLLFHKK
Outline: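 PR-UAS-bla HEK293T cells, 3,000/well in 2% charcoal-stripped FBS, given compound plus 1nM R5020 agonist for 16 hr at 37C. Beta-lactamase FRET substrate 2 hours, ratio cleaved/uncleaved fluorescence; viability by CellTiter-Glo in same wells.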

[11] = TOX21_PR_BLA_Followup_Agonist_viability: Viability Assessment in the Tox21 HEK293 Progesterone Receptor (PR) Agonism Beta-lactamase Follow-Up Assay (AID 2283935);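 further: signal loss means lower viability so actives are cytotoxic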
Outline: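 PR-UAS-bla HEK293T cells in 2% charcoal-stripped FBS medium, plated 6 hr before compound addition, exposed 16 hr at 37C. Viability read by CellTiter-Glo ATP luminescence after 30 min at room temperature, in the same wells as the beta-lactamase readout.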

[12] = TOX21_PR_BLA_Followup_Antagonist_viability: Viability Assessment in the Tox21 HEK293 Progesterone Receptor (PR) Antagonism Beta-lactamase Follow-Up Assay (AID 2283936);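 further: hits lower the luminescence signal meaning cytotoxicity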
Outline: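 PR-UAS-bla HEK293T cells (3,000/well, 2% charcoal-stripped FBS) given compound plus R5020 agonist, 16 h at 37C. CellTiter-Glo added after bla read, 30 min at room temperature; luminescence loss indicates cytotoxicity.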

PGR (gene 5241) [13] = target: PGR (gene 5241) (UniProt P06401); assay: TOX21_PR_LUC_Followup_Antagonist: Tox21 HEK293 Progesterone Receptor (PR) Antagonism Luciferase Follow-Up Assay (AID 2283938);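 further: curve fitted upward as signal gain over DMSO baseline despite antagonist label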
Outline: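 Cells are grown 5 days in charcoal-stripped-FBS assay medium, plated, left 5 h, then dosed with compound and incubated 16 h. ONE-Glo reagent is added and luminescence read after 30 min.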

[14] = TOX21_PR_LUC_Followup_Antagonist_viability: Viability Assessment in the Tox21 HEK293 Progesterone Receptor (PR) Antagonism Luciferase Follow-Up Assay (AID 2283940)
Outline: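 HEK293-PR-A-luc cells kept in charcoal-stripped FBS medium were plated 5 h before compound addition, then exposed 16 h at 37C; viability read as cellular ATP by luciferase luminescence, loss of signal indicating cytotoxicity.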

[15] = TOX21_PR_LUC_Followup_Agonist_viability: Viability Assessment in the Tox21 HEK293 Progesterone Receptor (PR) Agonism Luciferase Follow-Up Assay (AID 2283941);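 further: loss of signal means cytotoxicity so actives lower viability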
Outline: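 HEK293-PR-A-luc cells, kept in 10% charcoal-stripped FBS medium, were treated with compounds for 16 h at 37C. Viability read as cellular ATP by luciferase-coupled luminescence; loss of signal indicates cytotoxicity.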

Measured: AC50

C/C=C/C(=O)C1=C(C)CCCC1(C)C
inactive: [3] | [4] | [6] | [8] | [9]
active: [1] 37.1 µM | [2] 31.3 µM | [5] 12.2 µM | [7] 10.6 µM

C[C@]12CC[C@@H]3c4ccc(O)cc4CC[C@H]3[C@@H]1CC[C@@H]2OC(=O)CCC1CCCC1
inactive: [11] | [12] | PGR (gene 5241) [13]
active: PGR (gene 5241) [10] 1.01 µM

C[C@]12CC[C@@H]3c4ccc(O)cc4CC[C@H]3[C@@H]1C[C@@H](O)[C@@H]2O
inactive: [11] | [14] | [15]
active: PGR (gene 5241) [10] 17.1 µM | PGR (gene 5241) [13] 26 µM
